Holding throughout (settings): concentration: 1 μM, replicates: in singlicate; n = 1
The test system of experiment [1] is MYO3A.
The subject of experiment [2] is MYO3B.
The test system of experiment [3] is T1, NDR1.
T1 construct: gene STK38

The subject of experiment [4] is NDR2.
For experiment [5], the system named is NEK10.
Experiment [6] relates to NEK11.
Experiment [7] deals with NEK1.
The test system of experiment [8] is NEK2.
In experiment [9] the test system is NEK3.
The subject of experiment [10] is NEK4.
For experiment [11], the system named is NEK5.
The test system of experiment [12] is NEK6.
Experiment [13] has as its system NEK7.
Experiment [14] relates to NEK9.
In experiment [15] the test system is T2, NIK.
T2 construct: gene MAP3K14

The test system of experiment [16] is T3, NIM1.
T3 construct: gene MGC42105

The test system of experiment [17] is NLK.
Experiment [18] has as its system T4, OSR1.
T4 construct: gene OXSR1

The subject of experiment [19] is PAK1.
Experiment [20] has as its system PAK2.
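Also: KINOMEscan kinase panel screen.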

For the molecule `COc1ccc(Nc2nccc(N3CCC(NC(=O)c4cc5ccccc5s4)C3)n2)cc1` (stereo not shown) [GSK1379738], the “%Inh” value in experiment [1] came out at 11%; in [2], 0%; in experiment [3] it was 0%; in experiment [4] it was 0%; in experiment [5] it was 16%; in [6], 0%. For the same molecule, the “%Inh” value is listed as 2% in experiment [7]; 1% in experiment [8]; 15% in experiment [9]; 0% in [10]; 19% in experiment [11]; 0% in [12]. The “%Inh” value is listed as 0% in experiment [13]; 0% in experiment [14]; 1% in experiment [15]; 9% in experiment [16]; 20% in experiment [17]; 0% in [18]. For the same molecule, the results for the “%Inh” value in [19] and in experiment [20] were 2% and 0%, respectively.

Turning to `Fc1ccc(-c2nc[nH]c2-c2ccncc2)cc1` [SB-217360], the “%Inh” value in [1] is 0%; in [2], 6%; in experiment [3], 30%; in experiment [4] it was 9%; in experiment [5], 24%; in [6], 0%. Besides, the “%Inh” value in experiment [7] was found to be 0%; in experiment [8] it was 0%; in experiment [9], 11%; in [10], 0%; in [11], 0%; in experiment [12], 0%. Besides, the “%Inh” value in [13] is 0%; in [14], 0%; in [15] it was 20%; in experiment [16], 4%; in [17], 49%; in experiment [18], 0%. Moreover, the “%Inh” value in [19] stood at 23%; in experiment [20], 25%.

On to `Fc1ccc(-c2nn3cccc(F)c3c2-c2ccncc2)cc1` [GW475620], for which the “%Inh” value in [1] was determined as 0%; in experiment [2], 7%; in [3], 0%; in experiment [4], 0%; in experiment [5] it was 1%; in experiment [6], 0%. Moreover, the “%Inh” value amounted to 0% in experiment [7]; 0% in experiment [8]; 0% in experiment [9]; 0% in experiment [10]; 0% in [11]; 2% in [12]. Further, the “%Inh” value in experiment [13] was 1%; in experiment [14] it was 0%; in [15], 37%; in experiment [16] it was 21%; in experiment [17], 61%; in experiment [18], 2%. The “%Inh” value in experiment [19] is reported as 0%; in [20], 3%.

As to `COc1ccc(CSc2nnc(-c3ccc4nccn4c3)o2)cc1C(F)(F)F`, the “%Inh” value in [1] is given as 2%; in experiment [2], 0%; in experiment [3], 14%; in experiment [4], 12%; in experiment [5], 13%; in [6] it was 0%. In addition, the “%Inh” value in experiment [7] was determined as 3%; in experiment [8], 0%; in [9] it was 0%; in experiment [10], 4%; in [11] it was 4%; in [12], 10%. Also, the “%Inh” value was determined as 7% in [13]; 0% in experiment [14]; 0% in [15]; 0% in experiment [16]; 18% in experiment [17]; 8% in experiment [18]. Also, the entries for the “%Inh” value in experiment [19] and in experiment [20] were 15% and 61%, respectively.

As to `CN1c2ccc(-c3ccc(C(N)=O)cc3)cc2-c2[nH]ncc2S1(=O)=O`, the “%Inh” value in experiment [1] is given as 0%; in experiment [2], 11%; in experiment [3], 26%; in experiment [4], 3%; in [5], 0%; in experiment [6] it was 0%. Further, the “%Inh” value was found to be 0% in experiment [7]; 0% in experiment [8]; 35% in [9]; 0% in experiment [10]; 0% in [11]; 0% in [12]. The “%Inh” value is on record as 0% in experiment [13]; 0% in experiment [14]; 12% in experiment [15]; 0% in experiment [16]; 8% in experiment [17]; 0% in experiment [18]. For the same molecule, the “%Inh” value in experiment [19] worked out at 11%; in experiment [20], 22%.

Consider `COC(=O)c1cccc(NC(=O)NC2CCN(c3ccnc(Nc4ccc(F)cc4)n3)C2)c1` (stereo not shown) [GSK1379725], for which the “%Inh” value in [1] turned out to be 0%; in experiment [2], 0%; in experiment [3], 0%; in experiment [4], 0%; in [5], 16%; in [6], 0%. The “%Inh” value in experiment [7] was found to be 0%; in experiment [8] it was 0%; in experiment [9], 1%; in [10], 19%; in experiment [11] it was 10%; in experiment [12] it was 0%. For the same molecule, the “%Inh” value in experiment [13] is 0%; in [14], 0%; in [15] it was 0%; in [16], 27%; in experiment [17], 0%; in experiment [18] it was 10%. Further, the “%Inh” value in experiment [19] and in [20] was 0% throughout.

In the case of `Cc1c(Cn2c3ccccc3n3c(=O)cc(N4CCOCC4)nc23)cccc1C(F)(F)F` [GSK2306394], the “%Inh” value is 0% in experiment [1]; 0% in experiment [2]; 0% in experiment [3]; 58% in [4]; 0% in experiment [5]; 0% in [6]. Also, the “%Inh” value in [7] came out at 0%; in experiment [8], 23%; in [9], 0%; in [10], 0%; in experiment [11], 0%; in [12], 0%. Also, the “%Inh” value was found to be 17% in experiment [13]; 9% in experiment [14]; 61% in [15]; 7% in [16]; 0% in experiment [17]; 3% in experiment [18]. Also, the “%Inh” value in experiment [19] is listed as 12%; in [20] it was 7%.

Turning to `Cn1cncc1-c1cc2c(Nc3ccc(OCc4ccccc4)cc3)ncnc2cn1` [GW281179], the “%Inh” value in experiment [1] came out at 10%; in experiment [2] it was 0%; in experiment [3] it was 10%; in experiment [4] it was 0%; in experiment [5], 17%; in experiment [6], 13%. Also, the “%Inh” value in experiment [7] is given as 0%; in [8], 0%; in [9] it was 0%; in experiment [10], 5%; in experiment [11], 26%; in [12], 0%. The “%Inh” value turned out to be 0% in [13]; 45% in experiment [14]; 3% in [15]; 21% in experiment [16]; 29% in experiment [17]; 14% in [18]. The “%Inh” value in experiment [19] came out at 10%; in experiment [20], 19%.

As to `COc1ccc2cc(-c3nc(-c4ccccc4C(C)C)[nH]c3-c3ccncc3)ccc2c1` [SB-660566], the “%Inh” value in experiment [1] worked out at 0%; in [2], 0%; in experiment [3] it was 18%; in experiment [4] it was 0%; in experiment [5], 45%; in [6], 4%. Moreover, the “%Inh” value in experiment [7] is 41%; in experiment [8] it was 0%; in experiment [9] it was 0%; in experiment [10], 15%; in experiment [11], 0%; in experiment [12], 2%. Moreover, the “%Inh” value in experiment [13] was determined as 0%; in [14], 4%; in experiment [15], 0%; in [16], 13%; in experiment [17], 29%; in [18], 3%. Besides, the “%Inh” value in experiment [19] is recorded as 25%; in experiment [20], 28%.

Consider `COc1ccc(Nc2nccc(-c3ccc(NC(=O)c4cc5cc(F)ccc5[nH]4)cc3)n2)cc1` [GSK1229496], for which the “%Inh” value in [1] turned out to be 0%; in experiment [2], 0%; in [3] it was 7%; in experiment [4] it was 2%; in [5], 0%; in experiment [6], 17%. Further, the “%Inh” value in experiment [7] stood at 0%; in experiment [8] it was 0%; in [9], 0%; in [10] it was 0%; in experiment [11], 14%; in [12], 0%. Further, the “%Inh” value in experiment [13] was 0%; in [14] it was 0%; in [15] it was 30%; in experiment [16], 0%; in experiment [17], 23%; in [18] it was 8%. The “%Inh” value in experiment [19] and in experiment [20] was 0% each time.

On to `CC(=O)c1cccc(NC(=O)NC2CCN(c3ccnc(Nc4ccc(F)cc4)n3)C2)c1` (stereo not shown) [GSK1379710], for which the “%Inh” value in experiment [1] is 43%; in experiment [2], 0%; in experiment [3], 12%; in experiment [4], 38%; in [5], 0%; in [6] it was 6%. Besides, the “%Inh” value in experiment [7] was 3%; in experiment [8], 8%; in experiment [9], 8%; in experiment [10], 0%; in experiment [11], 35%; in experiment [12], 0%. In addition, the “%Inh” value in experiment [13] stood at 0%; in experiment [14], 15%; in experiment [15] it was 0%; in [16], 38%; in experiment [17], 25%; in experiment [18], 5%. The “%Inh” value in experiment [19] was determined as 8%; in [20] it was 0%.

(Values after publication PMC5540273 (PLoS ONE, 2017).)
